Consider eight molecules from PubChem BioAssay (Tox21).

Molecules are shown by their SMILES. Where “and” joins values, the source holds several entries; their conditions need not be identical. Equal entries are not always repeated. Records with an inconclusive call do not appear. Calls of active or inactive are those of the source. Unless noted, the call rests on the fitted dose curve; in most records, active means well fitted curve in the direction sought with a large enough effect in the repeat runs; inconclusive means weak or mixed curves; inactive means no such curve, though single readings can be large; an effect the other way counts as inactive or inconclusive.

A short description of assay [1]: A CellTox Green Cytotoxicity Assay to monitor cytotoxicity in HepG2 cells - 0 hour (AID 1224882). Further: nearly all actives have a fitted effect of over 35% in size. In a few lines: (§1)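 Nonlytic assay: viable cells exclude the dye, so fluorescence scales with cell death. HepG2 at 600 cells/well, compounds added after 5 h, signal read across 40 h.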
Assay [2] can be described thus: A CellTox Green Cytotoxicity Assay to monitor cytotoxicity in HepG2 cells - 32 hour (AID 1224883). Further: nearly all actives have a fitted effect of over 50% in size. Further: potency means the concentration at half of the fitted maximal effect. In outline: as §1
Assay [3] in a line: A CellTox Green Cytotoxicity Assay to monitor cytotoxicity in HEK293 cells - 8 hour (AID 1224884). Further: nearly all actives have a fitted effect of over 35% in size. In outline:
(§2)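 Seeding of HEK293 cells together with cytotoxicity dye preceded a 5 h incubation at 37 C/5% CO2. Test compounds in DMSO were then added and fluorescence monitored across 40 h.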

The nature of assay [4]: qHTS RealTime-Glo MT Cell Viability Assay in HEK293 cells - 24 hour (AID 1224886). Further: nearly all actives have a fitted effect of over 50% in size. Further: potency means the concentration at half of the fitted maximal effect. In outline: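 HEK293 cells seeded with NanoLuc/prosubstrate reagent, rested 5 h at 37 C, then dosed and kept at 37 C up to 40 h. Nonlytic real-time luminescence from viable cells read at 0, 8, 16, 24, 32 and 40 h.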
A short description of assay [5]: qHTS RealTime-Glo MT Cell Viability Assay in HEK293 cells - 8 hour (AID 1224887). Further: nearly all actives have a fitted effect of over 50% in size. Further: potency means the concentration at half of the fitted maximal effect. In a few lines:
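Tox21 screen in HEK293 using RealTime-Glo MT chemistry, with cells and reagent co-dispensed. Luminescence proportional to viable cell number was captured at intervals during 40 h compound exposure at 37 C.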

Assay [6] can be described thus: A CellTox Green Cytotoxicity Assay to monitor cytotoxicity in HEK293 cells - 16 hour (AID 1224888). Further: nearly all actives have a fitted effect of over 35% in size. In a few lines: as §2
Assay [7] in a line: A CellTox Green Cytotoxicity Assay to monitor cytotoxicity in HepG2 cells - 8 hour (AID 1224890). Further: nearly all actives have a fitted effect of over 45% in size. In a few lines: as §1
Assay [8] can be described thus: qHTS assay to identify small molecule antagonists of the estrogen receptor alpha (ER-alpha) signaling pathway using the BG1 cell line in the presence of 0.1 nM 17-beta-estradiol - cell viability counter screen (AID 1259241). Further: nearly all actives have a fitted effect of over 40% in size. Further: potency means the concentration at half of the fitted maximal effect. In a few lines:
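VM7Luc4E2, 4,000 cells/well, phenol red-free medium + 10% charcoal-stripped FBS; 24 hr plating; cpd + 0.1 nM E2 final, 22 hr 37C/5% CO2; CellTiter-Fluor 30 min, fluorescence.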

A short description of assay [9]: qHTS assay to identify small molecule antagonists of the androgen receptor (AR) signaling pathway using the MDA cell line in the presence of 0.5 nM R1881 - cell viability counter screen (AID 1259242). Further: nearly all actives have a fitted effect of over 45% in size. Further: potency means the concentration at half of the fitted maximal effect. In a few lines: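 R1881 at 0.5 nM final stimulated MDA-kb2 cells during 16 hr compound treatment at 37C. Cytotoxicity read: CellTiter-Fluor fluorescence after 30 min.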

For assay [10], the target named is Androgen receptor (Homo sapiens) (UniProt P10275). Nature of the assay: qHTS assay to identify small molecule antagonists of the androgen receptor (AR) signaling pathway using the MDA cell line in the presence of 0.5 nM R1881 (AID 1259243). Further: potency means the concentration at half of the fitted maximal effect; nearly all actives have a fitted effect of over 50% in size. In outline: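 We exposed MDA-kb2 cells to compounds under 0.5 nM R1881 stimulation for 16 hr at 37C and quantified MMTV-driven luciferase by luminescence.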
Chain of Androgen receptor (Homo sapiens) (P10275 whole entry, looked up): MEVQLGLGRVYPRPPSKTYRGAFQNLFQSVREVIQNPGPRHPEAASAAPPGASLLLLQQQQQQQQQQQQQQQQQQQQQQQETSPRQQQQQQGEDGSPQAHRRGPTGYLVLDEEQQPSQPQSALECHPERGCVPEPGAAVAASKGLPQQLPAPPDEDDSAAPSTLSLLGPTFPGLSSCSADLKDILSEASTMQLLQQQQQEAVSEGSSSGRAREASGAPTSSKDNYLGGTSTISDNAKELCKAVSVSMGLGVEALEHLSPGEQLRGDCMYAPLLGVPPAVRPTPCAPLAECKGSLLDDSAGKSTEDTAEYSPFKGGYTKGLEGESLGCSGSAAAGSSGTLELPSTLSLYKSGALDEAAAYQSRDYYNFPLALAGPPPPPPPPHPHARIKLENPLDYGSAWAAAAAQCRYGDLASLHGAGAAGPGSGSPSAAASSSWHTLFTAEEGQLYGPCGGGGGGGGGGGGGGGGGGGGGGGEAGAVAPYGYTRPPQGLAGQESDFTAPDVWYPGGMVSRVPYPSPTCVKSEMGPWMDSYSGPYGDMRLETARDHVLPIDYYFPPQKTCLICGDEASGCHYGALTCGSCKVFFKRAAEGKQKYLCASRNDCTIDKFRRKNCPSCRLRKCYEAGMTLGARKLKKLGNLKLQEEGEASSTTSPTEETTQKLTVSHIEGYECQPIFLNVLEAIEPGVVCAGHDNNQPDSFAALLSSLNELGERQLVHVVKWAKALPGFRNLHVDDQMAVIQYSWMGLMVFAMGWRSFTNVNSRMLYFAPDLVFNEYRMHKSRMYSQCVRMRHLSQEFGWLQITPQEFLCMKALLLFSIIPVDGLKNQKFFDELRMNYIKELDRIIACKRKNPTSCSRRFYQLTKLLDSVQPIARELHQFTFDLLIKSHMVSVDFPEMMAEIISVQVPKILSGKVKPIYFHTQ

Assay [11] is described as follows: qHTS assay to identify small molecule HDAC inhibitors (AID 1259364).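 Further: wild-type HCT-116 cells with endogenous class I/II HDAC activity; top concentration of the series differs between compounds; nearly all actives have a fitted effect of over 45% in size.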 In outline: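 Relative class I and II HDAC activity is taken from the luminogenic signal in HCT-116 cells, with compound exposure 2 hr and reagent development 30 min at room temperature.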
A short description of assay [12]: qHTS assay to identify small molecule agonists of the sonic hedgehog signaling (Shh) pathway - cell viability counter screen (AID 1259366). Further: nearly all actives have a fitted effect of over 50% in size. Further: potency means the concentration at half of the fitted maximal effect. In a few lines:
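Cytotoxicity counter screen run in the same wells as the Shh reporter assay. NIH/3T3 cells carrying a Gli1 response element–driven luciferase were treated with DMSO-dissolved compounds for 24hr, and live-cell protease activity was measured with CellTiter-Fluor.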

Assay [13] can be described thus: qHTS assay to identify small molecule antagonists of the sonic hedgehog signaling (Shh) pathway - cell viability counter screen (AID 1259367). Further: nearly all actives have a fitted effect of over 55% in size. Further: potency means the concentration at half of the fitted maximal effect. In a few lines:
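After a 4 hr settling period, 3T3 Gli1-Luc cells were treated with DMSO-dissolved chemicals and conditioned medium, kept 24 hr at 37C in 5% CO2, and assayed for viability by CellTiter-Fluor fluorescence following 1 hr reagent incubation.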

Assay [14] is described as follows: qHTS assay to identify small molecule agonists of the sonic hedgehog signaling (Shh) pathway (AID 1259368; calls by dose curve;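 further: NIH/3T3-derived 3T3Gli1-Luc cells carrying a stable Gli1-driven firefly luciferase reporter; series mostly up to about 92 µM; nearly all actives have a fitted effect of over 15% in size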). In a few lines:
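Mouse fibroblast (NIH/3T3) reporter cells with stably integrated Gli1-Luc were treated 24 hr with compound; firefly luciferase luminescence served as the read-out.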

A short description of assay [15]: qHTS assay to identify small molecule antagonists of the sonic hedgehog signaling (Shh) pathway (AID 1259369; calls by dose curve; further: nearly all actives have a fitted effect of over 45% in size; further: potency means the concentration at half of the fitted maximal effect). In a few lines: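 Conditioned medium drives Shh signalling in 3T3Gli1-Luc cells; compounds in DMSO co-applied, 24hr at 37 C, then luciferase luminescence.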
Assay [16] can be described thus: qHTS RealTime-Glo MT Cell Viability Assay in HepG2 cells - 16 hour (AID 1224885). Further: nearly all actives have a fitted effect of over 50% in size. In a few lines:
(§3)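 HepG2 cells (600/well) were dispensed with RealTime-Glo reagents, incubated 5 h at 37 °C, then treated with compounds in DMSO for up to 40 h. Nonlytic NanoLuc luminescence reflecting viable cells was read at each stated time point.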

A short description of assay [17]: qHTS RealTime-Glo MT Cell Viability Assay in HepG2 cells - 0 hour (AID 1224889). Further: nearly all actives have a fitted effect of over 50% in size. In a few lines: as §3
In assay [18] the target is Estrogen receptor (Homo sapiens) (UniProt P03372). The experiment in a line: qHTS assay to identify small molecule antagonists of the estrogen receptor alpha (ER-alpha) signaling pathway using the BG1 cell line in the presence of 0.1 nM 17-beta-estradiol (AID 1259244). Further: nearly all actives have a fitted effect of over 50% in size. In outline: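 VM7Luc4E2; 4xERE-luciferase; 0.1 nM E2 final; 22 h co-incubation, 37C; ONE-Glo luminescence after 30 min at room temperature.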
Chain of Estrogen receptor (Homo sapiens) (P03372 whole entry, looked up): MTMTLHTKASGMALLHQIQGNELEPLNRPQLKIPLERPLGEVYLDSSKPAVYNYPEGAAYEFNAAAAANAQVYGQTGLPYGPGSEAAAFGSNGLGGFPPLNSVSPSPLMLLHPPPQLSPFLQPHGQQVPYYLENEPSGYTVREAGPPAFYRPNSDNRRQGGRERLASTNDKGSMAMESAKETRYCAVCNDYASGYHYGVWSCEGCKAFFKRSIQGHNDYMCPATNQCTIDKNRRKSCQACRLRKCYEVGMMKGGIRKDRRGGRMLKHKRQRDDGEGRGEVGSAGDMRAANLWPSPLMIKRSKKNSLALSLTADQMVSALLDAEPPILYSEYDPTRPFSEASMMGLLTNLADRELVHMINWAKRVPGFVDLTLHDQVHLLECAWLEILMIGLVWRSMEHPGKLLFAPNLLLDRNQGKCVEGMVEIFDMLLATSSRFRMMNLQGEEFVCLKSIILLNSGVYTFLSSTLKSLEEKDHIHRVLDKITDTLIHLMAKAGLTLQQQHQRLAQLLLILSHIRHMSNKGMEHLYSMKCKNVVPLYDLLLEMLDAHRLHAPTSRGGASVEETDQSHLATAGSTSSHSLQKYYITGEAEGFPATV

A short description of assay [19]: qHTS assay to identify small molecule phospholipidosis (PLD) inducers (AID 1259344; active means well fitted curve in the direction sought with a large enough effect; an effect the other way counts as inactive or inconclusive). In a few lines:
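HepG2 cells grown on collagen I take up LipidTOX Red while exposed to compound for 24 h; after fixation they are imaged at 20x and pit metrics are extracted.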

A short description of assay [20]: qHTS assay to identify small molecule HDAC inhibitors - cell viability counter screen (AID 1259365). In outline: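 Luminescence from CellTiter-Glo, developed 30min at room temperature, reports viability of wild-type HCT-116 cells treated 2hr with compounds at 37 C and 5% CO2 after overnight plating.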

For `Cc1ccc(S(=O)(=O)Oc2ccc(N=Nc3ccc(-c4ccc(N=Nc5c(O)ccc6cc(S(=O)(=O)O)cc(S(=O)(=O)O)c56)c(C)c4)cc3C)cc2)cc1`, the Potency result in assay [1], in [2], in assay [3], in assay [4], in assay [5] and in assay [6] was “inactive” in each case. Moreover, the Potency entry in assay [7], in [11], in [14] and in assay [15] was “inactive” throughout. The Potency in [8] was 21.8 µM (active) and 14.1 µM (active); in [9], 27.4 µM (active) and 17.8 µM (active); in [10], 17.3 µM (active) and 20 µM (active); in assay [12] it was 24.4 µM (active) and 15.9 µM (active); in assay [13] it was 24.4 µM (active) and 20 µM (active).
In the case of `[Cl][In]([Cl])[Cl]`, the Potency entry in assay [1], in [2], in assay [16], in assay [5], in assay [6] and in [17] was “inactive” each time. The Potency entry in assay [7], in assay [8], in assay [9], in assay [18], in assay [19] and in assay [11] was “inactive” throughout. For the same molecule, the Potency entry in [20], in assay [13] and in [14] was “inactive” throughout.
As to `CNC1(C)C2CCC(C2)C1(C)C` (stereo unspecified), the Potency result in assay [3], in assay [16], in [4], in assay [5], in assay [6] and in assay [17] was “inactive” in each case. The Potency result in assay [8], in [9], in assay [19], in assay [11], in [20] and in [12] was “inactive” throughout. Moreover, the Potency entry in assay [13], in assay [14] and in assay [15] was “inactive” throughout.
`O=C(O[C@@H]1Cc2c(O)cc(O)cc2O[C@@H]1c1cc(O)c(O)c(O)c1)c1cc(O)c(O)c(O)c1`: the Potency entry in assay [1], in assay [2], in assay [3], in [6], in assay [17] and in assay [7] was “inactive” throughout. Besides, the Potency entry in assay [18], in [20] and in assay [14] was “inactive” each time. Also, the Potency is 10.6 µM (active) in assay [4]; 27.4 µM (active) and 26.3 µM (active) in [12]; 23.4 µM (active) in assay [13]; 27.4 µM (active) in [15].
Take `CC(C)(C)c1cc(C(C)(C)C)c(O)c(C(C)(C)C)c1`: the Potency entry in [1], in assay [3], in assay [16], in [4], in assay [5] and in assay [7] was “inactive” each time. The Potency entry in assay [8], in assay [9], in assay [18], in assay [20], in assay [12] and in [13] was “inactive” each time. Moreover, the Potency entry in [14] and in [15] was “inactive” in each case.
`CCc1cc(C(C)(C)C)c(O)c(C(C)(C)C)c1`: the Potency entry in assay [1], in [2], in assay [3], in assay [16], in assay [4] and in assay [5] was “inactive” throughout. The Potency entry in [17], in assay [7], in [8], in assay [9], in assay [12] and in assay [13] was “inactive” each time. For the same molecule, the Potency entry in [14] and in assay [15] was “inactive” in each case.
As for `COc1ccc(CCN(C)CCCC(C#N)(c2ccc(OC)c(OC)c2)C(C)C)cc1OC` (stereo unspecified), the Potency result in assay [1], in [3], in assay [6], in [7] and in assay [19] was “inactive” throughout. In addition, the Potency in assay [2] was 54.8 µM (active).
Consider `COC(=O)[C@H]1[C@H]2C[C@@H]3c4[nH]c5cc(OC)ccc5c4CCN3C[C@H]2C[C@@H](OC(=O)c2cc(OC)c(OC)c(OC)c2)[C@@H]1OC`, for which the Potency result in [1], in assay [2], in assay [3], in [6], in assay [7] and in assay [8] was “inactive” each time. The Potency entry in assay [9], in assay [11], in assay [12], in [13] and in assay [14] was “inactive” throughout. For the same molecule, the Potency was 4.89 µM (active) and 6.34 µM (active) and 8.49 µM (active) in assay [4]; 4.89 µM (active) and 6.34 µM (active) and 9.52 µM (active) in [5]; 12.2 µM (active) and 15.8 µM (active) and 23.7 µM (active) in assay [15].
